{"source": "PubChem BioAssay (NCATS)", "note": "Results filed as inconclusive are left out. Entries that show only a call come without a potency. Active and inactive are the calls of the source. Calls follow the shape of the dose curve; as a rule, active = well fitted inhibition curve with a large enough effect; inconclusive = small, poorly fitted or top-dose-only effect; inactive = flat fitted curve, though single readings scatter."}
{"biological_target": "Calcium and integrin-binding protein 1 (Homo sapiens) (UniProt Q99828)", "sequence (Q99828 whole entry, looked up)": "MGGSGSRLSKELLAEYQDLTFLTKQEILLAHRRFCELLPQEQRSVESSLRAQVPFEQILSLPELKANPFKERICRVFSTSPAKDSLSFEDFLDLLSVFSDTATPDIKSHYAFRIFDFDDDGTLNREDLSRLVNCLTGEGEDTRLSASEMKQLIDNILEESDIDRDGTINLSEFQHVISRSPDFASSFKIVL", "assay": "Primary qHTS for Identification of Calcium Integrin Binding Protein 1 (CIB1) Competitor (AID 1508620);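 also: GST tagged CIB1 binding a fluorescein labelled alphaIIb integrin peptide tracer; top concentration of the series differs between compounds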", "details": "CIB1-GST / FITC-alphaIIb peptide fluorescence polarization; series mostly up to 114 µM", "description": "Assay Provider: Ulhas P. Naik, PhD Sidney Kimmel Medical College Thomas Jefferson University, Philadelphia, PA Primary function of platelets is to maintain hemostasis. At the site of vascular injury, platelets adhere to adhesive proteins such as collagen and von Willebrand factor. Adherent platelets are activated and generate soluble platelet agonists such as thrombin, ADP and thromboxane A2. Following exposure of circulating platelets to these agonists, results in platelet shape change, granule secretion and activation of platelet integrin alphaIIb-beta3. Ligand binding to activated integrin alphaIIb-beta3 triggers outside-in signaling, leading to platelet aggregation, stabilization of platelet plug, and clot retraction. Upon atherosclerotic plaque rupture also causes platelet plug formation, which underlies a number of cardiovascular diseases such as myocardial infraction and stroke. A number of anti-platelet drugs such as aspirin, clopidogrel, prasugrel, vorapaxar, and eptifibatide are currently available to prevent the thrombotic complications. However, these anti-platelet agents have several limitations including inherent variability in individual responses, developing resistance, and serious bleeding side effects. For these reasons they are not suitable for long-term protection. Based on the experiences with current anti-platelet drugs, it appears that the most useful therapeutic approach is to intersect the secondary responses such as integrin outside-in signaling or recruitment of platelets by TxA2 and secreted ADP. Compounds, which can largely preserve the primary hemostatic function of platelets but inhibit secondary response will be most desired therapeutic agents for treatment of cardiovascular disease. CIB1 is a calcium integrin binding protein, which specifically interact with the alphaIIb subunit of integrin alphaIIb-beta3. Binding of CIB1 to alphaIIb regulates the outside-in signaling in platelets, which is needed for thrombus stabilization and thrombus growth. […] Therefore, we propose that discovery of a small molecule that can prevent the association of CIB1 and alphaIIb-beta3 will be a potential anti-platelet agent that can block the thrombus formation without undue effect on hemostasis. Reference: [1] Naik MU, Nigam A, Manrai P, et al. CIB1 deficiency results in impaired thrombosis: the potential role of CIB1 in outside-in signaling through integrin alpha IIb beta 3. J Thromb Haemost.\nPROTOCOL TABLES SEQUENCE No. (1, 2, 3, etc.); […] (e.g., Cells, Incubation, Reagent, etc.); VALUE and DESCRIPTION. 1; Reagent; 3 uL; Protein or buffer (4/3x) 2; Compound; 46 nL; Control inhibitor / compound library 3; Time; 15 min; Room temperature incubation 4; Reagent; 1 uL; Fluorescent labeled peptide (4x) 5; Time; 1000 rpm; Centrifuge 6; Time; 15 min; Room temperature incubation 7; Detection; Ex 480/ Em 540; ViewLux Fluorescence Read NOTES (numbers refer to sequence above) 1; Protein Mixture: C1B1-GST (final concentrations of 1 uM). […] 3; Room temperature incubation. 4; Fluorescent Labeled Peptide: FITC-aIIb (final concentration of 100 nM). Sequence of alphaIIb peptide: Acetyl-[…]-FITC (purity is 95.83%). 5; Centrifuge 1000 rpm (164 g) for 15 seconds. 6; Room temperature incubation. 7; ViewLux Fluorescent Polization Read: excitation = 480(20) / emission = 540(25) S and P; FITC Dichroic mirror."}
{"smiles": "COC(=O)C(Cl)C(=O)OC", "Potency": "inactive"}
{"smiles": "C[C@]12CC[C@H]3[C@@H](CCC4=CC(=O)CC[C@@H]43)[C@@H]1CC[C@@H]2OC(=O)CCc1ccco1", "Potency": "inactive"}
{"smiles": "CC(C)(C)NCC(O)c1ccccc1Cl", "note": "(stereo not given)", "Potency": "inactive"}
{"smiles": "C[C@](O)(CS(=O)(=O)c1ccc(F)cc1)C(=O)Nc1ccc(C#N)c(C(F)(F)F)c1", "Potency": "inactive"}
{"smiles": "NCCc1ccc(O)cc1", "Potency": "inactive"}
{"smiles": "CCC(C)(C)c1ccc(O)cc1", "Potency": "inactive"}
{"smiles": "c1ccc(N2CCNCC2)cc1", "Potency": "inactive"}
{"smiles": "C=CCC1(C(C)CC)C(=O)NC(=O)NC1=O", "note": "(stereo not given)", "Potency": "inactive"}
{"smiles": "CN1CCC(O)(c2ccc(F)cc2)C(C(=O)c2ccc(F)cc2)C1", "note": "(stereo not given)", "Potency": "inactive"}
{"smiles": "C[C@]12CCC(=O)C=C1CC[C@@H]1[C@@H]2CC[C@]2(C)C(=O)CC[C@@H]12", "Potency": "inactive"}
{"smiles": "Nc1nc(N)nc(NC2CC2)n1", "Potency": "inactive"}
{"smiles": "C[C@]12Cc3cn[nH]c3C[C@@H]1CC[C@@H]1[C@@H]2CC[C@@]2(C)[C@H]1CC[C@]2(C)O", "Potency": "inactive"}
{"smiles": "COc1ccc2c(c1OC)C(=O)O[C@H]2[C@@H]1c2cc3c(cc2CCN1C)OCO3", "Potency": "inactive"}
{"smiles": "C[C@@H](N)[C@@H](O)c1ccccc1", "Potency": "inactive"}
{"smiles": "O=c1[nH]c2ccccc2n1C1CCNCC1", "Potency": "inactive"}
{"smiles": "CCCCCCCCCC(=O)O[C@H]1CC[C@H]2[C@@H]3CCC4=CC(=O)CC[C@@H]4[C@H]3CC[C@]12C", "Potency": "inactive"}
{"smiles": "Cc1ncsc1CCCl", "Potency": "inactive"}
{"smiles": "CCOC(=O)CC(SP(=S)(OC)OC)C(=O)OCC", "note": "(stereo not given)", "Potency": "inactive"}
{"smiles": "NC1=NC(=O)C(c2ccccc2)O1", "note": "(stereo not given)", "Potency": "inactive"}
{"smiles": "CCCOC(=O)c1cncn1C(C)c1ccccc1", "note": "(stereo not given)", "Potency": "inactive"}
{"smiles": "COc1cccc([C@@]2(O)CCCC[C@@H]2CN(C)C)c1", "Potency": "inactive"}
{"smiles": "Clc1ccc(C(c2ccc(Cl)cc2)C(Cl)(Cl)Cl)cc1", "Potency": "inactive"}
{"smiles": "COc1c2c(cc3c1OCO3)CCN(C)C2", "Potency": "inactive"}
{"smiles": "NC(=O)CS(=O)C(c1ccccc1)c1ccccc1", "note": "(stereo not given)", "Potency": "inactive"}
{"smiles": "Clc1cccc(SC2CCNCC2)n1", "Potency": "inactive"}
{"smiles": "O=C(O)c1ccc(=O)[nH]c1", "Potency": "inactive"}
{"smiles": "C#C[C@]1(O)CC[C@H]2[C@@H]3CCC4=CC(=O)CC[C@]4(C)[C@H]3CC[C@@]21C", "Potency": "inactive"}
{"smiles": "COP(=S)(OC)Oc1cc(Cl)c(Cl)cc1Cl", "Potency": "inactive"}
{"smiles": "CCC1(CC)C(=O)C=CNC1=O", "Potency": "inactive"}
{"smiles": "CCC(C)C(C)(COC(N)=O)COC(N)=O", "note": "(stereo not given)", "Potency": "inactive"}
{"smiles": "C[C@H]1[C@@H]2Cc3ccc(O)cc3[C@@]1(C)CCN2C", "Potency": "inactive"}
{"smiles": "COc1cccc(C(=O)CCN[C@@H](C)[C@H](O)c2ccccc2)c1", "Potency": "inactive"}
{"smiles": "CN1C(=O)NC(=O)C(C)(C2=CCCCC2)C1=O", "note": "(stereo not given)", "Potency": "inactive"}
{"smiles": "[N-]=[N+]=CC(=O)OC[C@H](N)C(=O)O", "Potency": "inactive"}
{"smiles": "COc1cc(CC(C)N)cc(OC)c1OC", "note": "(stereo not given)", "Potency": "inactive"}
{"smiles": "CCN(CC)CCc1c[nH]c2ccccc12", "Potency": "inactive"}
{"smiles": "CCC(CC)(CNC(=O)CCCO)c1cccc(OC)c1", "Potency": "inactive"}
{"smiles": "CC(C)C[C@H](CN)CC(=O)O", "Potency": "inactive"}
{"smiles": "O=C1c2ccccc2C(=O)c2ccccc21", "Potency": "inactive"}
{"smiles": "CN1C(=O)CCS(=O)(=O)C1c1ccc(Cl)cc1", "note": "(stereo not given)", "Potency": "inactive"}
